# Records with an inconclusive call do not appear.
# Assay: qHTS Assay for Lipid Storage Modulators (AID 1519)
# Details: Drosophila S3 cells, BODIPY lipid droplet/cell ratio, laser cytometry; measured here: cell count channel max response; cells loaded with oleic acid
# Procedure, shortened: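 Cells seeded at 5,000 per well were treated with compounds over a concentration series and loaded with oleic acid (400 uM, as added). Lipid droplet fluorescence (488 nm excitation, 500-530 nm channel) was read by laser-scanning cytometry and normalized to 20 uM Triacsin C.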
row,SMILES,max response [%]
1,COc1cccc(Nc2ncc3nc(CCc4ccccc4)c(=O)n(C)c3n2)c1,27.3
2,Cc1nc2cncnc2n(C2CC2)c1=O,24
3,COc1ccc2[nH]cc(CCNc3ncnc4ccc(-c5cccnc5)cc34)c2c1,-7.3
4,Cn1c(=O)c(-c2ccc(Cl)cc2)nc2cnc(N3CCOCC3)nc21,10.9
5,CN(C)c1ncc2nc(-c3ccccc3)c(=O)n(Cc3ccc(F)cc3)c2n1,7.88
6,COc1ccc(Oc2ncc3nc(-c4ccc(Cl)cc4)c(=O)n(C[C@H]4CCCO4)c3n2)cc1,-25.3
7,COc1ncc2nc(-c3ccc(F)cc3)c(=O)n(C)c2n1,17.8
8,CN1CCN(c2ncc3nc(-c4cc(F)cc(F)c4)c(=O)n(Cc4cccs4)c3n2)CC1,17.2
9,CCNc1ncc2nc(-c3ccccc3)c(=O)n(Cc3cccs3)c2n1,17.2
10,CN1CCN(c2ncc3nc(-c4ccc(Cl)cc4)c(=O)n(-c4ccccc4)c3n2)CC1,13.9
11,CN1CCN(c2ncc3nc(-c4ccc(F)cc4)c(=O)n(Cc4cccs4)c3n2)CC1,8.36
12,CNc1nc(-c2ccccc2CN(C)C)nc2ccccc12,7.86
13,COCCNc1ncnc2ccc(-c3cccnc3)cc12,-1.43
14,COc1cccc(Cn2c(=O)c(-c3cccc(C#N)c3)nc3cnc(N4CCN(C)CC4)nc32)c1,21.5
15,COc1cccc(Cn2c(=O)c(-c3cc(F)cc(F)c3)nc3cnc(N(C)C)nc32)c1,19.9
16,COc1cccc(Cn2c(=O)c(-c3cc(F)cc(F)c3)nc3cnc(N4CCN(C)CC4)nc32)c1,19
17,COc1cccc(Nc2ncc3nc(C)c(=O)n(Cc4cccs4)c3n2)c1,12.9
18,CN1CCN(c2cc(-c3ccoc3)ncn2)CC1,23
19,CN(C)c1ncnc2ccc(-c3ccoc3)cc12,30.5
20,CCNc1ncc2nc(-c3cn(C)c4ccccc34)c(=O)n(Cc3cccc(OC)c3)c2n1,15.6
21,COc1ccc(-c2nc3cnc(Oc4cccc(Cl)c4)nc3n(C3CC3)c2=O)cc1,-15.3
22,COc1ncc2nc(-c3cccs3)c(=O)n(CCc3ccccc3)c2n1,-3.52

# Same assay, conditions: Drosophila S3 cells, BODIPY lipid droplet/cell ratio, laser cytometry; measured here: lipid channel max response; cells loaded with oleic acid
row,SMILES,max response [%]
1,FC(F)(F)c1ccccc1-c1nccc(NCc2cccs2)n1,8.2
2,CN1CCN(c2ncc3ncc(=O)n(C[C@H]4CCCO4)c3n2)CC1,13.9
3,COCCn1c(=O)c(-c2cccc(C#N)c2)nc2cnc(Oc3ccccc3)nc21,-8.56
4,CS(=O)(=O)Nc1cccc(-c2ccc3ncnc(Nc4ccccc4)c3c2)c1,11.8
5,FC(F)(F)c1ccccc1-c1nc(NCc2cccs2)c2ccccc2n1,10.9
6,c1ccc(CNc2ncnc3ccc(-c4cccnc4)cc23)cc1,9.68
7,COc1ccc(-c2nc3cnc(N4CCN(C)CC4)nc3n(Cc3cccs3)c2=O)cc1,18
8,COCCn1c(=O)cnc2cnc(Nc3cccc(OC)c3)nc21,-29.7
9,COCCn1c(=O)cnc2cnc(Nc3ccccc3)nc21,-12.1
10,CN1CCN(c2ncc3nc(-c4cc(F)cc(F)c4)c(=O)n(CCc4ccccc4)c3n2)CC1,3.66
11,O=c1c(-c2ccc(Cl)cc2)nc2cnc(N3CCNCC3)nc2n1Cc1cccs1,-12.6
12,O=c1c(-c2ccc(F)cc2)nc2cnc(N3CCNCC3)nc2n1C1CC1,28.4
13,COc1ccc(-n2c(=O)c(-c3ccc(Cl)cc3)nc3cnc(N4CCNCC4)nc32)cc1,16.5
14,COCCNc1ncnc2ccc(-c3cccc(OC)c3)cc12,-14.2
15,O=c1c(-c2ccc(Cl)cc2)nc2cnc(N3CCOCC3)nc2n1-c1ccccc1,19.1
16,CN(C)c1ncc2nc(-c3ccc(F)cc3)c(=O)n(Cc3ccc(F)cc3)c2n1,25.7
17,COc1ccc(-c2nc3cnc(Oc4ccccc4)nc3n(CCC#N)c2=O)cc1,-14
18,COc1cccc(Nc2ncc3nc(CCc4ccccc4)c(=O)n(C)c3n2)c1,12.3
19,Cc1nc2cncnc2n(C2CC2)c1=O,34.8
20,COc1ccc2[nH]cc(CCNc3ncnc4ccc(-c5cccnc5)cc34)c2c1,-9.11

row,SMILES,max response [%]
1,Cn1c(=O)c(-c2ccc(Cl)cc2)nc2cnc(N3CCOCC3)nc21,17.6
2,CN(C)c1ncc2nc(-c3ccccc3)c(=O)n(Cc3ccc(F)cc3)c2n1,4.69
3,COc1ccc(Oc2ncc3nc(-c4ccc(Cl)cc4)c(=O)n(C[C@H]4CCCO4)c3n2)cc1,-85.4
4,COc1ncc2nc(-c3ccc(F)cc3)c(=O)n(C)c2n1,25.2
5,CN1CCN(c2ncc3nc(-c4cc(F)cc(F)c4)c(=O)n(Cc4cccs4)c3n2)CC1,3.46
6,CCNc1ncc2nc(-c3ccccc3)c(=O)n(Cc3cccs3)c2n1,16
7,CN1CCN(c2ncc3nc(-c4ccc(Cl)cc4)c(=O)n(-c4ccccc4)c3n2)CC1,16.4
8,CN1CCN(c2ncc3nc(-c4ccc(F)cc4)c(=O)n(Cc4cccs4)c3n2)CC1,0.564
9,CNc1nc(-c2ccccc2CN(C)C)nc2ccccc12,7.77
10,COCCNc1ncnc2ccc(-c3cccnc3)cc12,-8.04
11,COc1cccc(Cn2c(=O)c(-c3cccc(C#N)c3)nc3cnc(N4CCN(C)CC4)nc32)c1,24.1
12,COc1cccc(Cn2c(=O)c(-c3cc(F)cc(F)c3)nc3cnc(N(C)C)nc32)c1,18.8
13,COc1cccc(Cn2c(=O)c(-c3cc(F)cc(F)c3)nc3cnc(N4CCN(C)CC4)nc32)c1,18.2
14,COc1cccc(Nc2ncc3nc(C)c(=O)n(Cc4cccs4)c3n2)c1,-8.07
15,CN1CCN(c2cc(-c3ccoc3)ncn2)CC1,27.8
16,CN(C)c1ncnc2ccc(-c3ccoc3)cc12,29.1
17,CCNc1ncc2nc(-c3cn(C)c4ccccc34)c(=O)n(Cc3cccc(OC)c3)c2n1,16.9
18,COc1ccc(-c2nc3cnc(Oc4cccc(Cl)c4)nc3n(C3CC3)c2=O)cc1,-19.7
19,COc1ncc2nc(-c3cccs3)c(=O)n(CCc3ccccc3)c2n1,-2.93

# Reference: PubChem BioAssay (NCATS)
